The record followed here is PubChem BioAssay (NCI).

Among the test systems are HCT-15 colon; HT29 colon; SNB-75 CNS; SNB-19 CNS; U251 CNS; PC-3 prostate; SK-MEL-5 melanoma; UACC-62 melanoma; LOX IMVI melanoma; SK-MEL-28 melanoma.
Test in all cases: NCI-60 one-dose screen, 48 h (100 = growth as untreated, 0 = no growth, -100 = all killed)
Common to all, as to conditions: 10 µM unless noted

The panel holds about 83,000 compounds, 20% with a hit somewhere; the sample as a whole holds those more often.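 Growth was measured after 48 h exposure to one concentration of compound in 96-well plates. Values under 10 count as active.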 Unmarked numbers belong to inactive results. The source made the active and inactive calls.

As to `O=C1Nc2ccccc2C12C=C(c1ccccc1)Nc1c2c(-c2ccccc2)nn1-c1ccccc1` (stereo not given), the growth in the experiment with HCT-15 colon is 53.4%; with HT29 colon, 46.1%; in the experiment with SNB-75 CNS, 71%; with SNB-19 CNS, 64.3%; with U251 CNS, 41.6%; in the experiment on PC-3 prostate, 32.2%. Moreover, the growth is 68.4% in the experiment on SK-MEL-5 melanoma, 91.9% in the experiment with UACC-62 melanoma, 65.2% in the experiment on LOX IMVI melanoma and 82.2% in the experiment on SK-MEL-28 melanoma.

Regarding `C/C(=C\c1cnc(C)s1)[C@@H]1C[C@@H]2O[C@@H]2CCC[C@H](C)[C@H](O)[C@@H](C)C(=O)C(C)(C)[C@@H](O)CC(=O)O1`, the growth with HCT-15 colon is 23%; in the experiment with HT29 colon, 8.92% (active); in the experiment with SNB-75 CNS it was -1.96% (active); in the experiment with SNB-19 CNS, 44%; in the experiment with U251 CNS, 24.5%; in the experiment with PC-3 prostate, 34.2%. Also, the growth is 34.3% in the experiment with SK-MEL-5 melanoma, 51% with UACC-62 melanoma, 46.4% in the experiment on LOX IMVI melanoma and 75.1% with SK-MEL-28 melanoma.

Turning to `CC(C)C[C@H](C(=O)O)N(C)C(=O)[C@@H]1CCCN1C(=O)[C@H](C)OC(=O)[C@H](CCC(N)=O)NC(=O)[C@@H]1CCC(=O)N1`, the growth in the experiment on HCT-15 colon was 95.9%; in the experiment on HT29 colon, 104%; in the experiment on SNB-75 CNS, 84.3%; in the experiment with SNB-19 CNS, 102%; in the experiment on U251 CNS, -37% (active); in the experiment on PC-3 prostate it was 96.6%. Further, the growth was 95.6% in the experiment with SK-MEL-5 melanoma, 102% with UACC-62 melanoma, 104% in the experiment on LOX IMVI melanoma and 103% with SK-MEL-28 melanoma.

Consider `COc1ccc(C(=S)c2cc(OC)c(OC)c(OC)c2)cc1OC(=O)CCl`, for which the growth in the experiment on HCT-15 colon is 14.3%; in the experiment with HT29 colon, 24%; with SNB-75 CNS, 53.8%; in the experiment with SNB-19 CNS it was 31.4%; in the experiment on U251 CNS, 4.79% (active); with PC-3 prostate it was 14.1%. Also, the growth in the experiment on SK-MEL-5 melanoma was -29.7% (active); with UACC-62 melanoma it was 47.9%; with LOX IMVI melanoma, 19.6%; with SK-MEL-28 melanoma, 67.8%.

Regarding `COc1ccc(/C=C/C(=O)c2ccc(NC(=O)CSc3nnc(-c4ccc(OC)c(OC)c4)n3-c3ccccc3)cc2)cc1`, the growth in the experiment with HCT-15 colon was 4.42% (active); in the experiment with HT29 colon, 43.7%; in the experiment with SNB-75 CNS, 63.3%; in the experiment with SNB-19 CNS it was 60.5%; in the experiment on U251 CNS it was -9.68% (active); in the experiment with PC-3 prostate, 53.1%. Further, the growth was 73.4% in the experiment on SK-MEL-5 melanoma, 68.4% in the experiment on UACC-62 melanoma, -87.5% (active) with LOX IMVI melanoma and 95.8% in the experiment with SK-MEL-28 melanoma.

For the compound `C=CCn1c(SCC(=O)Nc2ccc(C(=O)/C=C/c3ccc(Cl)cc3)cc2)nnc1-c1cc(OC)c(OC)c(OC)c1`, the growth in the experiment with HCT-15 colon was 89.7%; in the experiment with HT29 colon, 97.4%; in the experiment on SNB-75 CNS it was 86.2%; in the experiment on SNB-19 CNS it was 85.3%; with U251 CNS, 90.7%; in the experiment on PC-3 prostate it was 75.2%. Also, the growth in the experiment with SK-MEL-5 melanoma was 63.5%; with UACC-62 melanoma, 70.4%; in the experiment with LOX IMVI melanoma, 91.8%; with SK-MEL-28 melanoma, 106%.

In the case of `Cc1ccc(-c2nc(C#N)c(S(=O)(=O)N(C)CCO)o2)cc1`, the growth was 37.6% in the experiment on HCT-15 colon; 28.1% in the experiment with HT29 colon; 101% with SNB-75 CNS; 86.5% with SNB-19 CNS; 83.7% in the experiment on U251 CNS; 99.8% with PC-3 prostate. The growth was 71.4% with SK-MEL-5 melanoma, 62.4% in the experiment on UACC-62 melanoma, 41.9% in the experiment with LOX IMVI melanoma and 82% with SK-MEL-28 melanoma.

With `COc1cc(C2=NN(c3ccccc3)C(c3cccc(Nc4ccnc5cc(C(F)(F)F)ccc45)c3)C2)cc(OC)c1OC` (stereo not given), the growth with HCT-15 colon was 78.1%; with HT29 colon it was 71%; with SNB-75 CNS, 106%; with SNB-19 CNS it was 92.8%; with U251 CNS, 95.5%; with PC-3 prostate it was 72.4%. For the same compound, the growth was 89.8% with SK-MEL-5 melanoma, 83.5% in the experiment on UACC-62 melanoma, 81.9% in the experiment on LOX IMVI melanoma and 100% with SK-MEL-28 melanoma.

As to `COc1ccc2cc(/C=C3\N=C(c4cc(OC)c(OC)c(OC)c4)OC3=O)c(OC)nc2c1`, the growth in the experiment on HCT-15 colon was 99.4%; in the experiment with HT29 colon, 98.8%; in the experiment on SNB-75 CNS, 98.3%; in the experiment with SNB-19 CNS, 94.6%; in the experiment with U251 CNS, 92.8%; with PC-3 prostate it was 93.6%. Also, the growth is 103% in the experiment on SK-MEL-5 melanoma, 89.7% in the experiment on UACC-62 melanoma, 102% with LOX IMVI melanoma and 110% in the experiment on SK-MEL-28 melanoma.

Turning to `O=C1NC(c2ccc(F)cc2)N=C2C(c3ccccc3)=NOC12` (stereo not given), the growth was 103% with HCT-15 colon; 98.7% in the experiment on HT29 colon; 101% with SNB-75 CNS; 103% with SNB-19 CNS; 101% with U251 CNS; 104% in the experiment on PC-3 prostate. In addition, the growth in the experiment on SK-MEL-5 melanoma is 105%; in the experiment on UACC-62 melanoma it was 102%; in the experiment on LOX IMVI melanoma it was 108%; in the experiment on SK-MEL-28 melanoma, 115%.

As for `Cc1cc(C)cc(Nc2nccc(-c3c(-c4ccc(F)cc4)ncn3C3CCNCC3)n2)c1`, the growth in the experiment on HCT-15 colon is 9.67% (active); with HT29 colon it was -0.976% (active); in the experiment with SNB-75 CNS it was 17%; with SNB-19 CNS it was 27.5%; with U251 CNS it was 13.1%; with PC-3 prostate, 15.4%. Also, the growth is -87.6% (active) in the experiment with SK-MEL-5 melanoma, 21.6% in the experiment with UACC-62 melanoma, -81.3% (active) in the experiment on LOX IMVI melanoma and -34.7% (active) in the experiment with SK-MEL-28 melanoma.
